Design in all cases: scale not given: direction of the effect not stated beside the values
For experiment [1], the target named is Protein translocase subunit SecA (Escherichia coli (strain K12)) (UniProt P10408). As to the kind of experiment: Assay to Identify E. coli SecA ATPase Inhibitors. In kind it is functional. The conditions noted are these: 30 µM.
The target in experiment [2] is T1, Ubiquitin-activating enzyme e1, putative (Leishmania donovani (strain BPK282A1)) (UniProt E9BSI1).
T1 sequence (whole entry): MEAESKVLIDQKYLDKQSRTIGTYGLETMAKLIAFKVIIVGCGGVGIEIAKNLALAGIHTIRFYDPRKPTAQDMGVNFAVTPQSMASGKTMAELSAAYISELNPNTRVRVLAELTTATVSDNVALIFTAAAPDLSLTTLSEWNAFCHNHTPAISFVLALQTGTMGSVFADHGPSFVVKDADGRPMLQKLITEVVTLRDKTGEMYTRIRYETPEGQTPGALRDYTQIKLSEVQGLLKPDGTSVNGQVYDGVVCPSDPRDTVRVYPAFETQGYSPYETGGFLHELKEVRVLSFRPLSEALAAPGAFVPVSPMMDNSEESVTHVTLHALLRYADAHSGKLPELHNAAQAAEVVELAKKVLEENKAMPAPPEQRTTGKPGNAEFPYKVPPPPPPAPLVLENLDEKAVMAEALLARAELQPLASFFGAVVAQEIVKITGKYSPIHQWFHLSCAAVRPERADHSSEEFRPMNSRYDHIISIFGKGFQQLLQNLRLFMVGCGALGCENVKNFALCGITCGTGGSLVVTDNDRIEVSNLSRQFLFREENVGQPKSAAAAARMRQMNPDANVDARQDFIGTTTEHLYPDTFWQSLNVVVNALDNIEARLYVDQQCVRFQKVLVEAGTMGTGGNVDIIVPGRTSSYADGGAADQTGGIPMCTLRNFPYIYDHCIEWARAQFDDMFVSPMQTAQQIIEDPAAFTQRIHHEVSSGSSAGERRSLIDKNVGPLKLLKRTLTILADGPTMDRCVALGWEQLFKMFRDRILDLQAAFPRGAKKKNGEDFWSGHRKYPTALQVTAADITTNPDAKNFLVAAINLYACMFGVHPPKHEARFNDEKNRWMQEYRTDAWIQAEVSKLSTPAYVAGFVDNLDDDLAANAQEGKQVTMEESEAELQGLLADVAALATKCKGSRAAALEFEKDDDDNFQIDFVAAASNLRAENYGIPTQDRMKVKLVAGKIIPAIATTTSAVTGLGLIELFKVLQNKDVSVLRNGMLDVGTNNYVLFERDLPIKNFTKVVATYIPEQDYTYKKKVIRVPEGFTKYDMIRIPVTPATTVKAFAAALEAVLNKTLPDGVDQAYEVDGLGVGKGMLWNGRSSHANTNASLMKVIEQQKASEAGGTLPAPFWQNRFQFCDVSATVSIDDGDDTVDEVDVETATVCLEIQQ
As to the kind of experiment: Leishmania donovani Ubiquitin Activating Enzyme (LdE1). In kind it is functional. Particulars: 30 µM.

For experiment [3], the target named is AMP-activated protein kinase, AMPK (Homo sapiens) (UniProt P54646+O43741+P54619+Q9UGJ0+Q9Y478+Q13131+Q9UGI9). As to the kind of experiment: AMP-dependent Kinase enzyme assay. An in vitro enzyme assay that detects ADP turnover that is directly proportional to AMPK activity. This uses naive AMPK that is activated during the assay with MK-8722. The conditions noted are these: 30 µM. In kind it is functional.

In experiment [4] the target is Sialic acid-binding Ig-like lectin 9 (Homo sapiens) (UniProt Q9Y336). As to the kind of experiment: Hs-Siglec9 ALPHAscreen SOP 20170721. Particulars: 10 µM. A general note: In Alpha technology, singlet oxygen from a donor bead excites a nearby acceptor bead.
The test system of experiment [5] is Trypanosoma cruzi. As to the kind of experiment: Trypanosoma cruzi phosphomannomutase and mannose-1-phosphate guanylyltransferase assay. In kind it is functional. Particulars: 10 µM.
The target of experiment [6] is T2, Arginase-2, mitochondrial (Homo sapiens) (UniProt P78540).
T2 sequence (whole entry): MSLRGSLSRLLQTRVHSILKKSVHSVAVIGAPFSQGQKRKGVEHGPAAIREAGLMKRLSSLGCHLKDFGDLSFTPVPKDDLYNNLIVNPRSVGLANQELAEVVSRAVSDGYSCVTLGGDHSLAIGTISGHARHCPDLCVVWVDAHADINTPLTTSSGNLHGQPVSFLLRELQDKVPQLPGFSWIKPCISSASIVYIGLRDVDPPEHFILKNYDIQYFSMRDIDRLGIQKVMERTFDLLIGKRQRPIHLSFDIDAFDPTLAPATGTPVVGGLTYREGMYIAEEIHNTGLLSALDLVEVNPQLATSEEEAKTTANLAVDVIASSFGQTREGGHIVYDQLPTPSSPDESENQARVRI
As to the kind of experiment: in vitro enzyme assay to detect the production of urea directly proportional to the activity of Arginase II. Note: in the data most compounds retested in dose-response had high values. Particulars: 33.3 µM. In kind it is functional.

For experiment [7], the target named is T3, Proteasome subunit beta (Trypanosoma cruzi) (UniProt O96673).
T3 sequence (whole entry): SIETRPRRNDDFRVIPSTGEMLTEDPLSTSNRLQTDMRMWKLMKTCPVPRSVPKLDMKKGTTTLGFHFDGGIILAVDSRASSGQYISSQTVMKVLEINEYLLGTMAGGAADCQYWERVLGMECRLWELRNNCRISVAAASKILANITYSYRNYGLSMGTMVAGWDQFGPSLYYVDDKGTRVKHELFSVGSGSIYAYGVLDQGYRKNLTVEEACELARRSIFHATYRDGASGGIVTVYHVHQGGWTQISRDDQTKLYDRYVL
As to the kind of experiment: Trypanosoma cruzi proteasome chymotrypsin-like activity (TcProtChymo) assay. Note: in the data most compounds retested in dose-response had high values. In kind it is functional. The conditions noted are these: 9.37 µM.

For experiment [8], the species on record is Homo sapiens. As to the kind of experiment: To identify inhibition of the IFN signalling (Jak-Stat) pathway via expression of an eGFP reporter gene under the control of an IFN-stimulated response element (ISRE) containing MxA promoter. In kind it is functional. Particulars: 30 µM. In general terms: Reporter assays use an easily measured gene product as a stand-in for the process of interest.

In experiment [9] the target is T4, Tyrosyl-tRNA synthetase, putative (Trypanosoma cruzi (strain CL Brener)) (UniProt Q4DSP6).
T4 sequence (whole entry): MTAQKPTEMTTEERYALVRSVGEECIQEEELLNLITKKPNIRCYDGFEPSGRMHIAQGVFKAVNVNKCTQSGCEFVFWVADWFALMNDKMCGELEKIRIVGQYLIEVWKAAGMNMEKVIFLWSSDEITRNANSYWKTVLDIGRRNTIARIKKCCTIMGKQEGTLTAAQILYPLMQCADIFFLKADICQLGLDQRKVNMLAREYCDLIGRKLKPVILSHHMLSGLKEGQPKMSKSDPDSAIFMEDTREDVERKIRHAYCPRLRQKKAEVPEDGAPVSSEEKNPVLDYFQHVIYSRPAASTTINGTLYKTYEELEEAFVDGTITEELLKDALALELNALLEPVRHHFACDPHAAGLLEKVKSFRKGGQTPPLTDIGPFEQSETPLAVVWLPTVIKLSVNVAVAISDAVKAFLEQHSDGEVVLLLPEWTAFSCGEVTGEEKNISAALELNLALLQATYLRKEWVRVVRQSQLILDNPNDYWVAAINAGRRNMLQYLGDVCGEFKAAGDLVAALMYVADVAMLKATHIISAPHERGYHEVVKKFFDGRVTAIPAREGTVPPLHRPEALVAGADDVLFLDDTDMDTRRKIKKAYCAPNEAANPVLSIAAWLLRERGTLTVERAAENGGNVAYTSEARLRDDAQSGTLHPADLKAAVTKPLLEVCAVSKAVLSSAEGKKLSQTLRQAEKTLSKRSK
As to the kind of experiment: Trypanosoma cruzi tyrosyl tRNA synthetase (TcYRS) _High Tyrosine SOP. Note: in the data most compounds retested in dose-response had high values. In kind it is functional. The conditions noted are these: 30 µM.

Experiment [10] concerns the target T4, Tyrosyl-tRNA synthetase, putative (Trypanosoma cruzi (strain CL Brener)). As to the kind of experiment: Trypanosoma cruzi tyrosyl tRNA synthetase (TcYRS) SOP. In kind it is functional. Particulars: 30 µM.
Experiment [11] has as its target Chromo domain-containing protein 1 (Saccharomyces cerevisiae (strain ATCC 204508 / S288c) (Baker's yeast)) (UniProt P32657). As to the kind of experiment: ScCHD-1 Enzyme Inhibition Assay. Note: in the data most compounds retested in dose-response had high values. In kind it is functional. Particulars: 30 µM.

For some of these results: Measured potencies and affinities stand elsewhere.

Protein translocase subunit SecA (Escherichia coli (strain K12)), sequence (P10408 whole entry): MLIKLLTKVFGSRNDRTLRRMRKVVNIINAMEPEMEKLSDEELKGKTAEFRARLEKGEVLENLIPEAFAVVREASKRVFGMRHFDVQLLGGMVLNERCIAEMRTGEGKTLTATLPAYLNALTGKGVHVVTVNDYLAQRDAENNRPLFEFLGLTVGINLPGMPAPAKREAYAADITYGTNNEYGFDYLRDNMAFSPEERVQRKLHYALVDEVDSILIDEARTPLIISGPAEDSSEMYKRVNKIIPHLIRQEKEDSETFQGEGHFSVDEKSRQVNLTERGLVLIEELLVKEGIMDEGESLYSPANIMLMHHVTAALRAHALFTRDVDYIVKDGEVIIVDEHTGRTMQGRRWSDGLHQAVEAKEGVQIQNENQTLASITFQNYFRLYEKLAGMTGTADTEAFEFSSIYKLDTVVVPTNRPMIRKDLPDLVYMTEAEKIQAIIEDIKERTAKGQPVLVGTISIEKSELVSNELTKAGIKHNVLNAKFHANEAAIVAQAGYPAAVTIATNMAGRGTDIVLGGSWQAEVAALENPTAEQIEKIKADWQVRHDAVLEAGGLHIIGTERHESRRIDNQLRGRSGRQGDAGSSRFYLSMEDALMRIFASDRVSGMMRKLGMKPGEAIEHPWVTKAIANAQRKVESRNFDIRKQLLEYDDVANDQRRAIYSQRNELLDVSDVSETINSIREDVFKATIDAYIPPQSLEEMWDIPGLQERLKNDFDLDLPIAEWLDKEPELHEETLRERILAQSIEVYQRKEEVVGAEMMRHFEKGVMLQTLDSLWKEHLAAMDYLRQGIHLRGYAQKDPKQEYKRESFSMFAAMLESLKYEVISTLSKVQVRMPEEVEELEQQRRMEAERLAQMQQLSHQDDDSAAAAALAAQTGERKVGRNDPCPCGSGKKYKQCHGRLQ
Sialic acid-binding Ig-like lectin 9 (Homo sapiens), sequence (Q9Y336 whole entry): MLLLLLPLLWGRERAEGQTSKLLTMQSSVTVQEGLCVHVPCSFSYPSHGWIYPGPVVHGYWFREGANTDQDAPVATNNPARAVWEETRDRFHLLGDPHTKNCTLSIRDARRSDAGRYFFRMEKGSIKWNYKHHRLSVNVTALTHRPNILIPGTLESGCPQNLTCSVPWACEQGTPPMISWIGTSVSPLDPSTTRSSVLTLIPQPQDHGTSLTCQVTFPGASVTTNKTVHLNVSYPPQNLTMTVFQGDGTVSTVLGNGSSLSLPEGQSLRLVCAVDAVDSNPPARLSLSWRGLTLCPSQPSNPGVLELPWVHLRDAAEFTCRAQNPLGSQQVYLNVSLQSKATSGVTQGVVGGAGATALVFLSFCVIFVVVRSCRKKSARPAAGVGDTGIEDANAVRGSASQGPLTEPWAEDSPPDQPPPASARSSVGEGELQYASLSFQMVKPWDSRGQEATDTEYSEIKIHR
Chromo domain-containing protein 1 (Saccharomyces cerevisiae (strain ATCC 204508 / S288c) (Baker's yeast)), sequence (P32657 whole entry, the tested form may be a part): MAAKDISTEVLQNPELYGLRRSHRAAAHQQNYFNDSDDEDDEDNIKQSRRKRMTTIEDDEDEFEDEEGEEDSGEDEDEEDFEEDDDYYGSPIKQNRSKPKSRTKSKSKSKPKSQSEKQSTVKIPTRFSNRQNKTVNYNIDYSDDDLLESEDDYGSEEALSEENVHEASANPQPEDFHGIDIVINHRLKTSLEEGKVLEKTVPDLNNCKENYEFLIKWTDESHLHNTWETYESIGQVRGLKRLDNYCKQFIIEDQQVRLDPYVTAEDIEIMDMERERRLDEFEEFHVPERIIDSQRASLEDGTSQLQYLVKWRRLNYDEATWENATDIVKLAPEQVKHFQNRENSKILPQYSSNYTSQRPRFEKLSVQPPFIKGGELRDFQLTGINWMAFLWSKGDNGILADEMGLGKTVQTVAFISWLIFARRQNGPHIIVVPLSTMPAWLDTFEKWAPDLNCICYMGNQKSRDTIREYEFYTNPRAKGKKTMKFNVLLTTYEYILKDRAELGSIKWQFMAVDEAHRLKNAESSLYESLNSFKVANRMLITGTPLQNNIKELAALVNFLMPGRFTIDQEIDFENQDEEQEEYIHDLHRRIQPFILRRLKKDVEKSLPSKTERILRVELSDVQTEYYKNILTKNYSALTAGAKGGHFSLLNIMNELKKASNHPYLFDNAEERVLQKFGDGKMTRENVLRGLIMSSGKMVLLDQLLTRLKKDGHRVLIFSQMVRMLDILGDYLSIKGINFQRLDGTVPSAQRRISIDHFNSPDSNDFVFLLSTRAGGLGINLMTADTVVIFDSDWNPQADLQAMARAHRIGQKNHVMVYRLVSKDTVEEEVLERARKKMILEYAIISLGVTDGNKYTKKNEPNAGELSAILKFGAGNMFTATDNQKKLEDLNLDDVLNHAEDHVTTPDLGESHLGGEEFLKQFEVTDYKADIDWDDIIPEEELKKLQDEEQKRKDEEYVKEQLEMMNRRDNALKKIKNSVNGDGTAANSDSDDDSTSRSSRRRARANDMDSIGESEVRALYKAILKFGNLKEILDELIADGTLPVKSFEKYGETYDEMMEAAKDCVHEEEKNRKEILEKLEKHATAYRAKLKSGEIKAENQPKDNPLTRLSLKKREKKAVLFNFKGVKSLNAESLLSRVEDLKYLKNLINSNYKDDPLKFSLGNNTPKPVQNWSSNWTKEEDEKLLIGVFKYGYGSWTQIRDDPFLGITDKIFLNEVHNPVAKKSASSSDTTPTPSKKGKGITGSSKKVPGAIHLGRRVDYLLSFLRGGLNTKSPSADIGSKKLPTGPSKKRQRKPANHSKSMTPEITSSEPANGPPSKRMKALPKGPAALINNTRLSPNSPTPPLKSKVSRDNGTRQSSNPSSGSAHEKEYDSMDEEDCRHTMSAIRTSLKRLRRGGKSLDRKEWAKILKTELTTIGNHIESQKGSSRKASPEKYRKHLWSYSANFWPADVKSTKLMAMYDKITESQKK

As for `CSCc1nc(C(C)(C)NC(=O)OC(C)(C)C)no1`, the Percent Effect in experiment [1] was -2.5%; in experiment [2], 2.67%; in experiment [3], -2.2%; in experiment [4], 1.89%; in [5], 7.3%; in experiment [6], -2.08%. The Percent Effect is 9.07% in experiment [7]; -12.6% in [8]; -0.546% in [9]; 1.24% in experiment [10]; 107% in [11].
As for `Cc1cc(CN(C)C(=O)NC2CCCN(c3ncccn3)C2)no1` (stereo not drawn), the Percent Effect is -1.33% in experiment [1]; 5.26% in experiment [2]; 1.46% in experiment [3]; 4.34% in experiment [4]; 3.01% in experiment [5]; -1.92% in [6]. The Percent Effect in [7] was 2.34%; in experiment [8] it was -2.99%; in [9] it was 9.31%; in [10] it was 21.9%; in experiment [11] it was -10.3%.
For the compound `CCn1nnc2c1C(COC)CN(Cc1ccsc1)C2` (stereo not drawn), the Percent Effect in experiment [1] is -6.4%; in experiment [2], 5.41%; in experiment [3] it was 1.42%; in [4] it was -2.12%; in experiment [5] it was -5.77%; in experiment [6], -2.73%. Besides, the Percent Effect was 10.2% in experiment [7]; -14.5% in [8]; 2.15% in experiment [9]; 3.7% in experiment [10]; -3.53% in experiment [11].
In the case of `Clc1ccccc1C1(c2ccnc(-c3ccncc3)n2)CCNCC1`, the Percent Effect in experiment [1] is -0.572%; in experiment [2], 7.79%; in experiment [3], 3.38%; in experiment [4] it was 10.4%; in [5] it was -2.26%; in experiment [6], -8.28%. Besides, the Percent Effect in experiment [7] is 17%; in experiment [8] it was 16.3%; in [9] it was 6.45%; in [10], 13.6%; in [11], 2.54%.
On to `Cc1cc(NC(=O)NCCc2ccsc2)n(C)n1`, for which the Percent Effect was -0.993% in [1]; 15.3% in [2]; -5.89% in [3]; 15.8% in experiment [4]; 0.291% in experiment [5]; -0.883% in experiment [6]. The Percent Effect in experiment [7] is 20.7%; in experiment [8], -9.26%; in experiment [9], 1.05%; in [10], 10.3%; in experiment [11], 85%.
With `O=C(NCN1CCc2ccccc2C1)c1cnccn1`, the Percent Effect in [1] was -0.536%; in experiment [2], 2.7%; in [3], -2.81%; in experiment [4], -3.19%; in experiment [5], -7.33%; in experiment [6] it was 2.73%. The Percent Effect in [7] is 10.4%; in experiment [8], 0.709%; in experiment [9], 1.07%; in experiment [10], 6.17%; in experiment [11], -6.84%.
For `Nc1nccc(NCc2cc3n(n2)CCCN(C(=O)C2CCC2)C3)n1`, the Percent Effect in [1] was -4.85%; in experiment [2], 8.22%; in experiment [3], 2.89%; in experiment [4], 2.05%; in experiment [5], -0.794%; in experiment [6] it was -3.59%. Also, the Percent Effect in experiment [7] was 14.5%; in experiment [8] it was 9.88%; in experiment [9] it was 4.17%; in experiment [10] it was 11.1%; in experiment [11], -0.468%.
In the case of `COc1ccc(CN2C[C@@H]3OCCN(CC4CCCO4)[C@@H]3C2)cc1` (stereo partly drawn), the Percent Effect is -0.662% in [1]; 10.8% in [2]; 2.03% in [3]; -5.49% in experiment [4]; 6.16% in experiment [5]; -4.78% in [6]. Also, the Percent Effect in experiment [7] worked out at 17.3%; in [8], 3.23%; in experiment [9], 3.24%; in experiment [10], 12.8%; in experiment [11] it was 5.65%.
